ChEMBL document CHEMBL1201862, “PubChem BioAssay data set” (2004)
Results with a measured potency or affinity are listed apart. These assays gave more results; the selection is not random.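 Interpolation was linear, between the two tested concentrations surrounding the appropriate level; five concentrations were tested over 48 hours in 96-well plates. GI50: concentration for 50% inhibition of growth.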

Test system: KM-20L2
Experiment: NCI tumour cell line growth inhibition, 48 h

Q: How did the GI50 turn out when CADMIUM DICHLORIDE, CHEMBL1458880 was run?
A: 100 µM
